An excerpt weighted towards active compounds, which were near 10% of everything screened.
PNC assembly inh: blocks assembly of the perinucleolar compartment | PC3M PTB-GFP, PNC prevalence imaging, 16 h; stronger effect = lower value | activity change (PNC), negative = inhibition, % at 10 µM | 140,000 compounds, 3.1% hits;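 active = readout at or below -70, meaning at least 70% loss of cells showing the perinucleolar compartment, a nuclear body marking cancer cells; inconclusive = readout between -30 and a set limit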;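 note: plate controls were DMSO wells for no effect and camptothecin positive control wells for full effect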
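Compounds are pinned in duplicate onto adhered PC3M cells stably expressing GFP-tagged PTB and incubated 16 h at 37 C. Cells are then fixed, nuclei stained with Hoechst, and PNC-positive cells counted.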
ALDH1A1 inh: inhibitors of human aldehyde dehydrogenase 1A1. P00352. Purified ALDH1A1, NADH fluorescence, propionaldehyde substrate. Potency, µM (series often up to 75.3 µM), for the others: top-dose activity, negative = inhibition, actives largely listed as inhibitors. 220,000 compounds, 7.3% hits. AID 1030; active = well fitted inhibition curve with a large enough effect, not every such curve was filed as active; inconclusive = small, poorly fitted or top-dose-only effect, or another doubt; inactive = no such curve, though single readings can be large or run the other way;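 note: potency is the fitted concentration of half-maximal effect; plate controls were no enzyme wells and a reference inhibitor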
Target sequence (P00352 whole entry, looked up): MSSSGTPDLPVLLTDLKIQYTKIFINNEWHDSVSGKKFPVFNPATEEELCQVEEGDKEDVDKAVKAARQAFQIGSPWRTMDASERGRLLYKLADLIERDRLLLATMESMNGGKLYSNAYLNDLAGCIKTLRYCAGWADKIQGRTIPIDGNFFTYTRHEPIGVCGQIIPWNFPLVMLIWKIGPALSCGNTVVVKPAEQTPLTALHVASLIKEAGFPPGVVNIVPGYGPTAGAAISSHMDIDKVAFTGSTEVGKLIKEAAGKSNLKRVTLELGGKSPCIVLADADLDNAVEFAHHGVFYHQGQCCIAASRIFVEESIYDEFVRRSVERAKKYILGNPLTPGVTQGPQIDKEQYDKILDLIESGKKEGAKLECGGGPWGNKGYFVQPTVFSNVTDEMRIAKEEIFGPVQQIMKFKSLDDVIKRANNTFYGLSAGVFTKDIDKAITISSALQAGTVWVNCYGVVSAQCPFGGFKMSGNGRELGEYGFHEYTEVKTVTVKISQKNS
HPGD inh: inhibitors of human 15-hydroxyprostaglandin dehydrogenase (HPGD) | purified HPGD, NADH fluorescence kinetic, PGE2 substrate | Potency, µM, inactives show top-dose activity change, negative = inhibition, hits mostly inhibitors | 150,000 compounds, 4.3% hits; active = well fitted inhibition curve with a large enough effect, not every such curve was filed as active; inconclusive = small, poorly fitted or top-dose-only effect, or another doubt; inactive = no such curve, though single readings can be large or run the other way; note: potency is the fitted concentration of half-maximal effect
Target sequence (P15428 whole entry, looked up): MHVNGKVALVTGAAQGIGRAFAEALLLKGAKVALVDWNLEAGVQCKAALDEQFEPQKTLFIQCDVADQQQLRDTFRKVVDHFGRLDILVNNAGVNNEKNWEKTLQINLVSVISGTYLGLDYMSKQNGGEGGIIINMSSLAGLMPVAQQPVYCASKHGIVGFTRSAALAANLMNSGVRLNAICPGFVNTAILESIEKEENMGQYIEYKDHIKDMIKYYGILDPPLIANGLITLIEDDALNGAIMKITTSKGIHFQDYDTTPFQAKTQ
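20 nM HPGD preincubated 15 min at room temperature with compound in 50 mM Tris-HCl pH 8, 0.01% Tween 20. Started with 1 mM NAD+ and 30 uM prostaglandin E2; NADH fluorescence (360/450 nm) read 5 times over 30-s intervals, last minus first.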
GLA spleen mod: inhibits or activates alpha-galactosidase in human spleen homogenate | P06280 | human spleen homogenate, 4MU-alpha-Gal fluorescence, 40 min | Potency, µM (highest dose often 80 µM), without a hit: at the top dose activity change, negative = inhibition, hits mostly inhibitors | 240,000 compounds, 0.008% hits;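 note: potency is the fitted concentration of half-maximal effect; 0% = enzyme with vehicle and -100% = no enzyme basal signal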
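Human spleen homogenate (1 ug) as enzyme source, 4-methylumbelliferyl-alpha-D-galactopyranoside 1 mM final, citrate/phosphate pH 5.0 with 0.01% Tween-20. Compounds 40 min at 37C, NaOH/glycine stop; fluorescence Ex 365/Em 440, Hill-fit AC50.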
12-hLO inh: inhibitors of human 12-lipoxygenase (ALOX12). P18054. purified 12-hLO, xylenol orange hydroperoxide absorbance. Potency, µM (doses to about 57.1 µM), without a hit: at the highest dose activity change, negative = inhibition, hits mostly inhibitors. 150,000 compounds, 0.12% hits; note: potency is the fitted concentration of half-maximal effect; nearly all actives have a fitted effect of over 55% in size
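Purified human 12hLO (150 nM), preincubated 15 min with compound, then 40 uM arachidonic acid for 30 min, room temperature, Hepes pH 7.0 with 0.01% Triton X-100. Hydroperoxide detected by ferrous iron/xylenol orange; 573/405 nm absorbance ratio gives reaction progress.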
GLA inh pH 4.5: blocks human alpha-galactosidase A at pH 4.5; 230,000 tested, under 10 active; activity change, negative = inhibition, % at 105 µM; AID 1467; purified enzyme, 4-MU-alpha-Gal fluorescence, pH 4.5; P06280;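 note: 0% = full activity with enzyme and -100% = basal without enzyme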
* hit, by the source's call; ? = inconclusive; / = no result given; [ ] = another dose, or the depositor's remark. Unless noted, calls come from the whole dose curve; as a rule, active = well fitted curve in the direction sought with a large enough effect; inconclusive = small, poorly fitted or top-dose-only effect, or another doubt; inactive = no such curve, though single readings can be large; an effect the other way counts as inactive or inconclusive. Unless noted, % is set by controls: 0 for no effect and ±100 for the full control effect.

SMILES	PNC assembly inh	ALDH1A1 inh	HPGD inh	GLA spleen mod	12-hLO inh	GLA inh pH 4.5
O=C(Nc1cc(Cl)ccc1O)c1snnc1-c1ccccc1	-7.1	-10.0%	-20.2%	-1.7%	-3.5%	-2.9
Cc1c(C(=O)NCCN2C(=O)S/C(=C\c3cccnc3)C2=O)cccc1[N+](=O)[O-]	/	/	/	-1.0%	/	-2.5
O=C(CSc1ccc(-c2ccco2)nn1)c1cccc([N+](=O)[O-])c1	43.9	22.4µM*	-23.2%	-8.6%	-2.2%	-6.8
Cn1cccc1C(=O)N1CCC2(CCCN(Cc3nccs3)C2)CC1	/	-3.1%	-1.4%	-3.5%	1.3%	/
c1ccc2c(c1)CC(N1CCN(c3cccc4c3OCCO4)CC1)C2	/	22.4µM*	-10.7%	5.0%	?	3.6
COc1ccc(N=Cc2[nH]c3ccccc3c2O)cc1	/	12.6µM*	/	-0.8%	/	0.3
CC(=O)Nc1ccc(NC(=O)COC(=O)c2c3c(nc4ccccc24)CCN(Cc2ccccc2)C3)cc1	11.2	7.08µM*	/	5.9%	3.3%	-6.2
O=C(c1cnn2c1NC(c1ccco1)CC2C(F)(F)F)N1CCN(c2cccc(Cl)c2)CC1 (stereo not drawn)	-22.1	3.16µM*	-27.8%	-4.3%	-16.2%	-8.3
CCOc1ccc(N2C(=O)C3C(c4ccc(O)cc4)NC(CCSC)(C(=O)OC)C3C2=O)cc1 (stereo not drawn)	/	-2.9%	/	-2.8%	/	2.9
O=C(CN1CCCCC1)NC(=O)NCc1ccccc1	60.8	4.8%	-12.8%	-4.1%	8.6%	-10.2
CCc1nc(C)ccc1OCC(=O)N1CCc2c([nH]c3ccccc23)C1c1ccccn1 (stereo not drawn)	/	0.1%	/	-7.9%	/	2.6
CC(=O)N(C[C@@H](O)CO)c1c(I)c(C(=O)NC[C@@H](O)CO)c(I)c(C(=O)NC[C@@H](O)CO)c1I	/	13.5%[20.9 µM]	-11.9%	-9.7%[29.1 µM]	-3.2%[25.6 µM]	-0.4
COc1ccc(N2C(=O)C(Cl)=C(N(CCO)Cc3ccccc3)C2=O)cc1	-124.8*	-7.8%	-7.0%	-7.0%	-10.6%	-0.3
CCOC(=O)COc1cc2c(C(=O)OCC)c(C)oc2cc1Br	?	-9.7%	0.2%	-9.5%	-1.6%	5.1
COc1ccc(NC(=O)CC2C(=O)N(C)C(=S)N2CCc2ccccc2)cc1 (stereo not drawn)	?	0.891µM*	-5.5%	1.8%	-0.7%	-3.6
O=C(c1ccccc1)N1CCC(c2nc3c(nnn3Cc3ccco3)c(=O)[nH]2)CC1	-2.3	-6.5%	14.1µM*	6.3%	5.1%	0.8
COc1ccc(C)cc1N(CC(=O)Nc1cccnc1)S(=O)(=O)c1ccccc1	/	12.0%	/	2.0%	/	-17.4
COc1ccc(S(=O)(=O)N2c3ccccc3OCC2c2ccccc2)cc1 (stereo not drawn)	-12.9	4.2%	-1.4%	-4.5%	0.4%	-2.4
c1ccc(CCc2nn3c(Cc4ccccc4)nnc3s2)cc1	-13.1	8.91µM*	11.2µM*	4.7%	-1.7%	-2.8
Nc1cc(C(=O)O)[nH]c(=O)n1	/	5.0%[13.5 µM]	-9.4%	/	1.0%[11.4 µM]	/
Cc1ccc(N2C(=O)CC(Cc3cccc(C)c3)C2=O)cc1 (stereo not drawn)	/	?	/	7.4%	/	11.9
NNC(=O)C1CC1c1ccccc1 (stereo not drawn)	-17.3	3.98µM*	/	-4.4%	-2.4%	5.0
O=C(CCCCCn1c(=S)[nH]c2ccccc2c1=O)N1CCOCC1	10.7	4.2%	14.1µM*	1.1%	-7.0%	11.2
O=C(CSc1nnc(CN2CCOCC2)n1-c1ccccc1)Nc1ccc(Cl)cc1	132.3	22.4µM*	-10.4%	5.4%	-6.8%	-12.4
O=C1OC(C2=CCCCC2)=NC12CC2	/	?	/	-8.7%[17.5 µM]	/	/
SMILES	PNC assembly inh	ALDH1A1 inh	HPGD inh	GLA spleen mod	12-hLO inh	GLA inh pH 4.5
CCC(Sc1ccc2nnc(-c3ccc(OC)c(OC)c3)n2n1)C(=O)O (stereo not drawn)	36.5	?	14.1µM*	5.4%	-2.4%	-2.2
Cn1cc(C(=O)N/N=C/c2cccc([N+](=O)[O-])c2)c2ccccc21	/	/	/	-1.5%	/	-1.7
CCCN1C(=O)C(O)(C2COC(C)(C)CC2=O)c2ccccc21 (stereo not drawn)	/	0.355µM*	/	3.3%	/	-3.4
FC(F)(F)c1nc(N2CCCC2)ncc1-c1nnnn1-c1ccc(Cl)cc1	-25.4	-12.2%	-24.2%	-4.3%	-2.3%	-10.4
Cc1ccc(OCCCC(=O)Nc2ccc3c(c2)OCO3)cc1	25.5	?	-5.9%	7.4%	-3.7%	-0.8
O=C(NC1CCCC1)c1csc2c1CCCC2	1.8	?	15.8µM*	-15.6%	-6.8%	3.3
CCCn1c(C(C)NC(C)=O)nc2ccccc21 (stereo not drawn)	?	3.8%	-8.5%	2.2%	-4.6%	6.6
COCCNC(=S)Nc1cccc2cnccc12	/	-14.4%	/	4.3%	/	-29.7[21.1 µM]
CC(C)CCN1NC2(CCCC(C)C2)NC1=S (stereo not drawn)	/	/	/	6.3%	/	9.2
CCCCS(=O)(=O)Nc1ccc(Cc2ccncc2)cc1	-15.7	12.1%	15.8µM*	5.4%	-1.5%	-5.1
O=C(COCC(=O)NCc1ccccc1)NCc1ccccc1	/	5.3%	/	-8.3%	/	-5.5
COc1ccc(NS(=O)(=O)c2cccc(NC(=O)c3ccc(S(=O)(=O)N4CCCCCC4)cc3)c2)cc1	-112.4*	?	-13.4%	-6.0%	-0.7%	-3.4
COc1ccc(-c2nnc(SCc3nnc(-c4ccccc4)o3)n2-c2ccccc2)cc1	?	-1.9%	7.94µM*	1.6%	2.3%	2.4
Clc1ccsc1-c1csc(-c2cccnc2)n1	-25.8	-5.3%	?	-3.9%	1.4%	-0.6
O=C(O)c1ccc(/C=N/NC(=O)c2cc(-c3cccs3)nc3ccccc23)cc1	-106.7*	?	?	7.4%	-1.0%	-15.6
O=C(NC(=S)NCc1ccco1)c1ccccc1	/	-9.3%	/	0.6%	/	-0.2
O=C(N/C(=C/c1cn(-c2ccccc2)nc1-c1ccccc1)C(=O)N1CCOCC1)c1ccc(Cl)cc1Cl	43.1	15.8µM*	-12.3%	1.3%	-1.0%	-0.8
Cc1ccccc1NC(=S)NNC(=O)c1csc2c1CCC(C)C2 (stereo not drawn)	?	20µM*	-8.2%	-12.4%	?	-12.9
CCOC(=O)N1CCN(S(=O)(=O)c2ccc(OCC)c3ccccc23)CC1	17.8	?	28.2µM*	-21.6%	-10.5%	-9.4
COc1ccc(C2C(C(=O)Nc3ccccc3OC)=C(C)Nc3ncnn32)cc1 (stereo not drawn)	35.1	14.1µM*	-10.1%	-0.1%	-5.3%	-6.8
COc1ccc(N2CC(C)Cn3c2nc2c3c(=O)n(CCc3ccccc3)c(=O)n2C)cc1 (stereo not drawn)	7.7	2.3%	-21.1%	-6.0%	-2.4%	2.0
Oc1oc(-c2ccccc2)nc1C=Nc1ccccc1	9.9	?	-22.2%	1.1%	-20.6%	-7.2
O=c1c2ccccc2sn1-c1cc(S(=O)(=O)N2CCOCC2)ccc1N1CCOCC1	?	0.0562µM*	0.794µM*	-0.1%	2.24µM*	-8.6
